High-throughput results as filed in PubChem BioAssay.
Akt phos inh: Akt phosphorylation inhibition | Neuro2A IGF-stimulated pAkt S473 HTRF, 20 min; stronger effect = lower value | activity change, % for hits at 50 µM | actives 0.32% (n = 360,000) | AID 651550; in the data active = activity change below about -80%; inconclusive = mostly about -51% to -80%
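Single-point screen (50 µM final compound) in Neuro2A cells stimulated 20 min with 6 nM IGF at 37 deg C. After lysis, Ser473-phosphorylated Akt read by HTRF (ex 330 nm, em 615/665 nm) as the 665/615 ratio.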
Mito fusion yeast: blocks mitochondrial division or promotes mitochondrial fusion; S. cerevisiae fusion-defective mutant growth rescue, CellTiterGlo 48 h; actives 0.23% (n = 320,000); Potency, µM (titrated, usually from 46.1 µM), actives largely listed as activators; note: nearly all actives have a fitted effect of over 45% in size
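S. cerevisiae fusion-defective temperature-sensitive mutants (e.g. fzo1-1, mgm1-5) grown 48 h at 37C in YPEG (ethanol/glycerol non-fermentable) medium with 23 nl compound per well; growth rescue read as CellTiterGlo luminescence.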
TDP-43 yeast inh: rescues yeast growth from TDP-43 toxicity; TDP-43 expressing yeast growth rescue, BacTiter-Glo, 24 h; Potency, µM (highest dose often 46.1 µM), actives largely listed as activators; actives 1.8% (n = 410,000); AID 652104; note: nearly all actives have a fitted effect of over 50% in size
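Yeast cells expressing TDP-43 under galactose induction are exposed to compounds for 24 hr at 30 deg C. BacTiter-Glo luminescence measures growth, so protective compounds score as activators.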
Anesthetic bind: binds horse apoferritin like a general anesthetic. P02791. apoferritin/1-aminoanthracene competitive binding, fluorescence. Potency, µM (doses to about 77.5 µM), actives largely listed as inhibitors. actives 0.074% (n = 350,000). AID 485281; note: nearly all actives have a fitted effect of over 20% in size
Target sequence (P02791 2-175 limits assumed): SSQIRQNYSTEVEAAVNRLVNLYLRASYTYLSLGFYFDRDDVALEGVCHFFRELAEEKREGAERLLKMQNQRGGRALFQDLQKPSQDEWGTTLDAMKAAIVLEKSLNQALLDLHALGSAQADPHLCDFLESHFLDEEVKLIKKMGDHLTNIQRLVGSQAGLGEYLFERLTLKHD
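Read-out: endpoint 1-AMA fluorescence, excitation 380 nm and emission 535 nm, after compounds sit 10 min at room temperature with 10 uM horse-spleen apoferritin in 50% saturated 1-AMA/PBS. Values come from four-parameter Hill fits.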
aSyn yeast inh: alpha-synuclein toxicity inhibition in yeast; Yeast expressing alpha-synuclein, growth rescue, BacTiter-Glo, 24 h; Potency, µM (doses to about 46.1 µM), usual class: activators; actives 0.14% (n = 370,000); AID 652106; note: nearly all actives have a fitted effect of over 65% in size
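Readout is rescue of growth in alpha-synuclein-expressing yeast, so inhibitors of toxicity appear as activators. Growth after 24 hr at 30 deg C in galactose medium is quantified by luminescence.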
CCT modulator: cytosolic chaperonin activity modulation | purified chaperonin ATPase assay, HTRF ADP detection, 30 min | activity change, % (no concentration beside the values), hits read low | actives 0.3% (n = 360,000) | AID 651819; in the data active = activity change below about -30%
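TRiC at 40 or 20 nM final (batch-dependent) in 30 mM Tris pH 7.4, 100 mM KCl, 5 mM MgCl2, 1 mM DTT, with compound at single 76 uM and 10 uM ATP, 30 min at 37 deg C. ADP detected by HTRF Transcreener, 665/615 ratio.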
A number is an active result; - = inactive; ? = inconclusive; . = no result shown; ! = not confirmed by another sample; [ ] = dose if it differs, or a comment. The list is not random: actives were taken first. Their share in the collection is about 2.5%. Unless noted, calls come from the whole dose curve; as a rule, active = well fitted curve in the direction sought with a large enough effect; inconclusive = small, poorly fitted or top-dose-only effect, or another doubt; inactive = no such curve, though single readings can be large; an effect the other way counts as inactive or inconclusive.

SMILES | Akt phos inh | Mito fusion yeast | TDP-43 yeast inh | Anesthetic bind | aSyn yeast inh | CCT modulator
Cc1nn2c(=O)cc(COC(=O)c3c(F)cccc3Cl)nc2s1 | - | - | 35µM | . | - | -
O=Cc1ccc(N2CCCCCC2)cc1 | -127.8% | - | - | ? | - | -
O=C(NC1CCN(Cc2ccccc2)CC1)c1ccccc1Cl | - | - | - | - | - | -
CCCOc1ccc(N2C(=O)CC(N(Cc3ccccc3)N=O)C2=O)cc1 (centres undefined) | - | - | 20µM | - | - | -
Cc1cc(C(=O)N2CCCCCC2)cs1 | - | - | - | - | - | -
O=[N+]([O-])c1ccc(Nc2nc(N/N=C\c3ccc4c(c3)OCO4)nc(N3CCCCC3)n2)cc1 | - | - | 11.2µM | - | - | -
COc1ccccc1CNc1nc(-c2ccco2)nn1C(=O)c1ccccc1[N+](=O)[O-] | . | . | - | - | . | .
Nc1cc(N2CCCC2)c(Cl)cc1[N+](=O)[O-] | - | - | 11µM | ? | - | -
CC(C)C[C@H](NC(=O)[C@@H](Cc1c[nH]c2ccccc12)NC(=O)[C@H](Cc1ccc(O)cc1)NC(=O)[C@H](CO)NC(=O)[C@H](Cc1c[nH]c2ccccc12)NC(=O)[C@H](Cc1cnc[nH]1)NC(=O)[C@@H]1CCC(=O)N1)C(=O)N[C@@H](CCCN=C(N)N)C(=O)N1CCC[C@H]1C(=O)NCC(N)=O | . | . | . | - | . | .
CN(C)S(=O)(=O)Oc1cccc(C(=O)Nc2ccccc2Cl)c1 | - | - | 14µM | - | - | -
CC(C)CNC(=O)Nc1cc(C(=O)NCc2ccc(C(C)C)cc2)ccc1N1CCCC1 | . | . | - | - | . | .
Cc1ccc(O)c(NC(=O)c2cc([N+](=O)[O-])ccc2Cl)c1 | - | - | ? | - | - | -
COc1cccc(NC(=O)CSc2nc3ccc(NC(=O)c4cccs4)cc3s2)c1 | . | . | - | - | . | .
O=C(NC(=S)N1CCCc2ccccc21)c1ccccc1 | -114% | - | - | - | - | -
N#CN=c1snc(-c2ccccc2Cl)n1-c1ccccc1Cl | . | . | . | . | - | .
Cc1ccc2ncnc(NCc3ccco3)c2c1 | . | . | . | . | - | .
COc1ccc(N2C(=O)CC(SCC(=O)O)C2=O)cc1 (centres undefined) | - | - | - | - | - | -
COc1ccc(S(=O)(=O)NC(=O)C2(C)CCN2C(=O)C(C)(C)c2ccccc2)cc1 (centres undefined) | - | . | 14.1µM | . | - | -
COc1ccccc1NC(=O)Nc1nc(C(N)Cc2ccccc2)cs1 (centres undefined) | - | . | - | . | - | -30
Fc1ccc(Nc2ncnc3c2nc2n3CCCCC2)c(F)c1 | . | . | 11µM | - | . | .
COc1ccccc1-c1noc(-c2ccc(N3CCOCC3)c([N+](=O)[O-])c2)n1 | . | . | - | - | . | .
CN(Cc1ccc(Cl)cc1)C(=O)CCl | - | - | 15.8µM | - | - | -
CSc1ccc(/C=C/C(=O)OCC(=O)NC2CCCC2)cc1 | - | . | 20µM | . | - | -
CC(C)(O)c1[nH]c2ccc(C(F)(F)F)cc2c1C(C)(C)O | - | - | 14µM | ? | - | -
O=C(NC1CC1)c1ccc2nc(-c3ccco3)c(-c3ccco3)nc2c1 | . | . | . | . | - | .
SMILES | Akt phos inh | Mito fusion yeast | TDP-43 yeast inh | Anesthetic bind | aSyn yeast inh | CCT modulator
CCCn1nnnc1SCC(=O)Nc1nnc(CC)s1 | -108% | - | - | - | - | -
CCNc1nc(Oc2ccc(C(=O)OC)cc2)nc(N(C)C)n1 | - | - | - | - | - | -
Cc1ccccc1S(=O)(=O)NC(=O)C1(C)CCN1C(=O)CCc1cccs1 (centres undefined) | - | . | - | . | - | -
CCN(CC)/[N+]([O-])=N/Oc1cc(O/N=[N+](\[O-])N(C)C)c([N+](=O)[O-])cc1[N+](=O)[O-] | . | . | . | - | . | .
CCNc1nc(N)nc(Oc2ccc(C(=O)OC)cc2)n1 | -95% | - | - | - | - | -
CCOc1ccc(S(=O)(=O)Nc2ccc3c(c2)N(C(C)=O)CCC3)cc1 | . | . | - | - | . | .
Cc1cc(C)c(-c2cc([C@H](C)O/N=C\[C@@H](C)[C@H](OCc3ccccc3)C(C)C)on2)c(C)c1 | . | . | . | -[15.3 µM] | . | .
Cc1ccc(S(=O)(=O)N2CCN(c3nc(-c4ncccn4)nc4ccccc34)CC2)cc1 | . | . | . | . | - | .
O=C(NCc1cccnc1)c1ccccc1NS(=O)(=O)c1ccccc1 | - | - | - | - | - | -
CCOc1cc(C2NN=C(c3ccccc3)S2)ccc1OCc1ccccc1Cl (centres undefined) | - | - | 10µM | - | - | -
CCOc1ccccc1C(=O)Nc1ccccc1O | - | - | 14µM | - | - | -
CCN1CCN(C(=O)c2ccc3c(c2)N(Cc2c(F)cccc2Cl)C(=O)c2ccccc2S3)CC1 | . | . | - | - | . | .
COCCOC(=O)c1c(C)oc2ccc(OCc3ccccc3)cc12 | - | 11.2µM | - | - | - | -
COc1ccc(N2C(=O)CC(SCc3ccc(Cl)cc3)C2=O)cc1 (centres undefined) | - | - | 22.4µM | - | - | -
Cn1nc(C(F)(F)F)c(C#N)c1N1CCN(c2ccccc2F)CC1 | -107% | - | - | - | - | -
O=C(c1cc(N2C(=O)C3C4CCC(C4)C3C2=O)ccc1Cl)N1CCN(c2ccc(F)cc2)CC1 (centres undefined) | - | 5.62µM | - | - | - | -
Cc1cc(O)c(NC(=O)c2cc([N+](=O)[O-])ccc2Cl)cc1C | - | ? | 14.1µM | - | - | -
CC(c1ccccc1)n1c(CO)nc2ccccc21 (centres undefined) | - | - | - | - | - | -
O=C(Oc1ccc2c(=O)c(Oc3ccc4ccccc4c3)coc2c1)c1cccnc1 | - | 16µM | - | - | - | -
O=C(NC(=S)Nc1ccc(-c2ccccc2)cc1)c1ccccc1 | - | . | - | . | - | -
